The values below come from the supplement of paper PMC4371806.

In all, about 1,600 compounds were measured (“plate-normalized OD600 growth (mean of duplicates)”: median about 0.31, lowest 2% from about 0.23 on). The entries come from a sample that favours the lowest values as a whole.

This experiment has as its system Escherichia coli BW25113. Nature of the experiment: plate-normalized OD600 growth (mean of duplicates) (OD600 (normalized)); higher = more growth (less inhibition). The note with it: 10 µM. As to the method:
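E. coli BW25113 in LB (100 µl, 96-well, no shaking) was exposed to 10 µM of each compound (here the ChemBridge subset of a ~30,000-member library) and grown at 37°C for 24 h or 15°C for 48 h, in duplicate. Growth was read as OD600 and the duplicate ODs were normalized across screening plates to correct plate-to-plate variation.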

On to `Cc1ccc2c(c1)C1CN(C)CCC1N2` (stereo not given), for which the “plate-normalized OD600 growth” value (temperature: 15°C, 48 h) turned out to be 0.227 and the “plate-normalized OD600 growth” value (temperature: 37°C, 24 h) came out at 0.61.

On to `Cc1cccc(CN2CCN(c3ccccc3)CC2)c1`, for which the “plate-normalized OD600 growth” value (temperature: 15°C, 48 h) amounted to 0.223 and the “plate-normalized OD600 growth” value (temperature: 37°C, 24 h) is 0.663.

In the case of `CN1C(=O)N(C)C(=O)C(CCc2ccncc2)(CCc2ccncc2)C1=O`, the “plate-normalized OD600 growth” value is 0.266 (temperature: 15°C, 48 h) and 0.631 (temperature: 37°C, 24 h).

On to `CCC(N)C(=O)c1ccc(Br)cc1` (stereo not given), for which the “plate-normalized OD600 growth” value by setting is: (temperature: 15°C, 48 h) 0.219; (temperature: 37°C, 24 h) 0.624.

Consider `Cc1ccccc1-n1c(/C=C/c2ccccc2[N+](=O)[O-])nc2ccccc2c1=O`, for which the “plate-normalized OD600 growth” value worked out at 0.239 (temperature: 15°C, 48 h) and 0.651 (temperature: 37°C, 24 h).

Consider `COC1CCCCC1NC1CCCCC1` (stereo not given), for which the “plate-normalized OD600 growth” value was found to be 0.234 (temperature: 15°C, 48 h) and 0.614 (temperature: 37°C, 24 h).

For the compound `COc1ccc(CN2C(=O)CC(=O)NC2=O)cc1`, the “plate-normalized OD600 growth” value reads like this: (temperature: 15°C, 48 h) 0.265; (temperature: 37°C, 24 h) 0.633.

Turning to `Cc1ccccc1CN1CCN(c2ccc([N+](=O)[O-])cc2)CC1`, the “plate-normalized OD600 growth” value reads like this: (temperature: 15°C, 48 h) 0.23; (temperature: 37°C, 24 h) 0.605.

Consider `COc1cccc(CN2CCN(c3cccc(Cl)c3)CC2)c1`, for which the “plate-normalized OD600 growth” value stood at 0.26 (temperature: 15°C, 48 h) and 0.623 (temperature: 37°C, 24 h).

As for `Oc1cccc(CN2CCN(c3ccccc3Cl)CC2)c1`, the “plate-normalized OD600 growth” value is, setting by setting: (temperature: 15°C, 48 h) 0.26; (temperature: 37°C, 24 h) 0.611.

Regarding `COc1cc(Cc2ccc(N)c(OC)c2)ccc1N`, the “plate-normalized OD600 growth” value runs as follows: (temperature: 15°C, 48 h) 0.255; (temperature: 37°C, 24 h) 0.625.

As for `Cc1cccc(C)c1-n1nnnc1C1(Nc2cccc(O)c2)CCCCC1`, the “plate-normalized OD600 growth” value reads like this: (temperature: 15°C, 48 h) 0.252; (temperature: 37°C, 24 h) 0.643.

As for `Clc1cccc(N2CCN(Cc3ccc4c(c3)OCO4)CC2)c1`, the “plate-normalized OD600 growth” value is, setting by setting: (temperature: 15°C, 48 h) 0.275; (temperature: 37°C, 24 h) 0.647.

In the case of `CN1C(=O)C(C2(C#N)CCCCC2)C(=O)N(C)C1=O`, the “plate-normalized OD600 growth” value was 0.264 (temperature: 15°C, 48 h) and 0.635 (temperature: 37°C, 24 h).

In the case of `COc1ccc(Br)cc1CN1CCN(C)CC1`, the “plate-normalized OD600 growth” value (temperature: 15°C, 48 h) stood at 0.26 and the “plate-normalized OD600 growth” value (temperature: 37°C, 24 h) was found to be 0.617.

As to `Fc1ccc(N2CCN(CCc3ccccc3)CC2)cc1`, the “plate-normalized OD600 growth” value is 0.24 (temperature: 15°C, 48 h) and 0.615 (temperature: 37°C, 24 h).

On to `Nc1ccc(Oc2ccc(N)cc2)cc1`, for which the “plate-normalized OD600 growth” value reads like this: (temperature: 15°C, 48 h) 0.168; (temperature: 37°C, 24 h) 0.608.

With `CCN1CCN(Cc2ccc(OC)c(C)c2)CC1`, the “plate-normalized OD600 growth” value came to 0.261 (temperature: 15°C, 48 h) and 0.606 (temperature: 37°C, 24 h).

With `CCOc1cc(/C=C/[N+](=O)[O-])ccc1O`, the “plate-normalized OD600 growth” value reads like this: (temperature: 15°C, 48 h) 0.209; (temperature: 37°C, 24 h) 0.585.

Consider `O=c1cccc2n1C[C@H]1C[C@H]2CN(Cc2c(Cl)cccc2Cl)C1`, for which the “plate-normalized OD600 growth” value is, setting by setting: (temperature: 15°C, 48 h) 0.284; (temperature: 37°C, 24 h) 0.625.

For the compound `O=c1cccc2n1C[C@H]1C[C@H]2CN(Cc2cccc(Cl)c2Cl)C1`, the “plate-normalized OD600 growth” value reads like this: (temperature: 15°C, 48 h) 0.28; (temperature: 37°C, 24 h) 0.659.

In the case of `COc1cccc(CN2CCN(c3ccccc3)CC2)c1`, the “plate-normalized OD600 growth” value reads like this: (temperature: 15°C, 48 h) 0.252; (temperature: 37°C, 24 h) 0.608.

On to `COc1cc(CN2C[C@@H]3C[C@@H](C2)c2cccc(=O)n2C3)cc(I)c1O`, for which the “plate-normalized OD600 growth” value was found to be 0.263 (temperature: 15°C, 48 h) and 0.634 (temperature: 37°C, 24 h).

For the compound `Fc1ccc(CN2CCN(c3cccc(Cl)c3)CC2)c(F)c1`, the “plate-normalized OD600 growth” value worked out at 0.253 (temperature: 15°C, 48 h) and 0.623 (temperature: 37°C, 24 h).

In the case of `OCCN1CCN(Cc2ccc(F)c(F)c2)CC1`, the “plate-normalized OD600 growth” value (temperature: 15°C, 48 h) was determined as 0.247 and the “plate-normalized OD600 growth” value (temperature: 37°C, 24 h) was found to be 0.612.

On to `Cc1[nH]c2ccccc2c1CCCNC1CCCCC1`, for which the “plate-normalized OD600 growth” value (temperature: 15°C, 48 h) came to 0.264 and the “plate-normalized OD600 growth” value (temperature: 37°C, 24 h) is 0.644.

As to `Cc1ccc(-c2nc3ccccc3c(=O)n2-c2cccc(O)c2)cc1`, the “plate-normalized OD600 growth” value was 0.247 (temperature: 15°C, 48 h) and 0.61 (temperature: 37°C, 24 h).

`Oc1cccc(CN2CCN(c3ccc(F)cc3)CC2)c1`: the “plate-normalized OD600 growth” value was 0.222 (temperature: 15°C, 48 h) and 0.646 (temperature: 37°C, 24 h).

Turning to `COc1ccc(N2CCN(Cc3ccc(N(C)C)cc3)CC2)cc1`, the “plate-normalized OD600 growth” value is, setting by setting: (temperature: 15°C, 48 h) 0.271; (temperature: 37°C, 24 h) 0.65.

With `COc1ccccc1N1CCN(Cc2ccc(N(C)C)cc2)CC1`, the “plate-normalized OD600 growth” value is, setting by setting: (temperature: 15°C, 48 h) 0.234; (temperature: 37°C, 24 h) 0.615.
